This is a sample that favours compounds with a hit; in the whole collection about 5% have one here.
AHR act: AHR activators, primary screen, cell-based, luminescence, luciferase reporter, human. Aryl hydrocarbon receptor (Homo sapiens), P35869. AHR-responsive luciferase reporter cells. activation, % at 5 µM. 320,000 compounds, 2.5% hits. AID 2796, 2010; in the data active = activation above about 47%;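 note: 0% = vehicle wells and 100% = reference agonist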
SENP7 inh: SENP7 protease inhibitors, primary screen, biochemical, luminescence, uHTS | recombinant SENP7, Z-RLRGG-aminoluciferin luminescence, 40 min | inhibition, % at 5 µM | 330,000 compounds, 1.5% hits;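 active = inhibition above about 50% at the single test dose, limit read from the data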;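 note: plate controls were DMSO with enzyme for no effect and no enzyme buffer wells for full effect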
EBI2 antag: EBI2 receptor antagonists, beta-arrestin recruitment, primary screen, cell-based, luminescence, 7a,25-OHC stimulation, uHTS | G-protein coupled receptor 183 (Homo sapiens), P32249 | 7a,25-OHC stimulated | inhibition, % at 5 µM | 360,000 compounds, 0.81% hits | AID 651636, 2012; in the data active = inhibition above about 38%;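 note: enzyme fragment complementation signal reports receptor beta-arrestin coupling in cells; 0% = agonist plus DMSO wells and 100% = wells without agonist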
Target sequence (P32249 whole entry, looked up, the tested form may be a part): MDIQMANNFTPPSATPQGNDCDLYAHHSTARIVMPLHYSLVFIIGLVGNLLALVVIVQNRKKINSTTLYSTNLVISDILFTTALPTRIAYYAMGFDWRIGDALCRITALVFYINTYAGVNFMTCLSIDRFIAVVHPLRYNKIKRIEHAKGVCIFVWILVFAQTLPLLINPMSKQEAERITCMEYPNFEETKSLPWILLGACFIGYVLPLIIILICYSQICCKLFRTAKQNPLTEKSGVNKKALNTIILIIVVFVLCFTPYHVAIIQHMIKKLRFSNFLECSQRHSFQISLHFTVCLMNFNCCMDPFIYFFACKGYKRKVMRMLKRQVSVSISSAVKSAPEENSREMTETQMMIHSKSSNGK
SENP8 block-1: human SENP8 protease inhibitors, primary screen, biochemical, fluorescence, Nedd8 protein substrate, uHTS | Sentrin-specific protease 8 (Homo sapiens), Q96LD8 | recombinant SENP8 | inhibition, % at 20 µM | 360,000 compounds, 0.64% hits; in the data active = inhibition mostly above about 40%, no sharp cut-off; inactive = mostly below about 27%
Target sequence (Q96LD8 whole entry, looked up): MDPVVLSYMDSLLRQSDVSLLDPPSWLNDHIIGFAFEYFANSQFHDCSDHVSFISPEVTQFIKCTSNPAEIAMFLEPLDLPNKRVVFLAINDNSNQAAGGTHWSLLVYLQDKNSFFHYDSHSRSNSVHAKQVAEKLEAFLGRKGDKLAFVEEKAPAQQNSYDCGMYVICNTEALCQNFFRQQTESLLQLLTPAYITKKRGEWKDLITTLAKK
SENP8 block-2: SENP8 protease inhibitors, primary screen, biochemical, luminescence | inhibition, % at 10 µM | 330,000 compounds, 1.2% hits | purified SENP8, Z-RLRGG-aminoluciferin cleavage | AID 2540, 2010; in the data active = inhibition above about 50%
SENP6 block: SENP6 protease inhibitors, primary screen, biochemical, luminescence, uHTS; Sentrin-specific protease 6 (Homo sapiens), Q9GZR1; inhibition, % at 10 µM; Recombinant SENP6 catalytic domain, aminoluciferin luminescence; 330,000 compounds, 1.8% hits;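 active = inhibition above about 50% at the single tested dose, limit read from the data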;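 note: plate controls were DMSO wells with enzyme for no effect and DMSO wells lacking enzyme for full effect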
Starred values were filed as active, the others as inactive.

Results for CC(C)[C@@H]1CC2=C(C(=O)OC(C)(C)O2)[C@H](CCc2ccccc2)O1 ?
EBI2 antag: 13; SENP8 block-1: 13

How did COc1ccc(-c2nc(-c3ccc4c(c3)OCO4)[nH]c2-c2ccc(OC)cc2)cc1 do in these assays?
AHR act: 24; SENP7 inh: 0; EBI2 antag: 48*; SENP8 block-1: -284; SENP8 block-2: -1; SENP6 block: -3

Results for O=C(CCNC(=O)c1ccc(Cl)cc1)NCCCN1CCOCC1 ?
AHR act: 2; SENP7 inh: 2; EBI2 antag: -1; SENP8 block-1: 0; SENP8 block-2: 0; SENP6 block: -11

What do the screens show for `COC1=C(Br)C(=O)c2ncccc2C1=O`?
EBI2 antag: -27; SENP8 block-1: 105*

Results for CCNC(=O)CSc1nnc(-c2cc(-c3ccc(Cl)cc3)nc3ccccc23)o1 ?
AHR act: 50*; SENP7 inh: -3; EBI2 antag: 2; SENP8 block-1: -63; SENP8 block-2: -15; SENP6 block: -6

Results for Cc1cccc(NC(=O)CNC(=O)[C@H]2O[C@@H](n3ccc(N)nc3=O)[C@H](O)[C@@H]2O)c1C ?
EBI2 antag: -6; SENP8 block-1: 14

Results for COc1cccc(/C=N/NC(N)=S)c1OCc1cccc(Cl)c1 ?
AHR act: 60*; SENP7 inh: 1; EBI2 antag: 9; SENP8 block-1: 4; SENP8 block-2: 2; SENP6 block: -5

What do the screens show for `COc1ccccc1NC(=O)Nc1cc(NC(=O)Nc2ccccc2OC)c(C)nc1C`?
AHR act: 49*; SENP7 inh: -2; EBI2 antag: 0; SENP8 block-1: 5; SENP8 block-2: 0; SENP6 block: -1

How did Cc1cc(C)c(NC(=O)Nc2ccc3c(c2)OCO3)c(C)c1 do in these assays?
AHR act: 51*; SENP7 inh: -6; EBI2 antag: 10; SENP8 block-1: 12; SENP8 block-2: 0; SENP6 block: 9

What do the screens show for `COc1cc(NC(=O)c2ccc3nsnc3c2)cc(OC)c1OC`?
AHR act: 37; SENP7 inh: -2; EBI2 antag: -12; SENP8 block-1: 18; SENP8 block-2: -3; SENP6 block: -9

How did Cc1cccnc1NC(=O)c1sc2ccccc2c1Cl do in these assays?
AHR act: 69*; SENP7 inh: 15; EBI2 antag: 9; SENP8 block-1: -22; SENP8 block-2: -4; SENP6 block: 12

Results for Cc1cccc(N=C2NC(=O)/C(=C3/C(=O)N(C)c4ccccc43)S2)c1C ?
AHR act: 68*; SENP7 inh: -3; EBI2 antag: 6; SENP8 block-1: 36; SENP8 block-2: 4; SENP6 block: -16

How did CCOP(=O)(OCC)/C(=C/N1CCCCC1)NC(=O)c1ccccc1 do in these assays?
AHR act: 64*; SENP7 inh: 0; EBI2 antag: 8; SENP8 block-1: 10; SENP8 block-2: 0; SENP6 block: -9

What do the screens show for `COCCOC(=O)c1c(N)n(CCCN2CCOCC2)c2nc3ccccc3nc12`?
AHR act: 5; SENP7 inh: 13; EBI2 antag: -6; SENP8 block-1: -450; SENP8 block-2: -8; SENP6 block: -7

What do the screens show for `Cc1ccc(C(=O)Nc2nnc(Cc3ccccc3)s2)cc1`?
AHR act: 4; SENP7 inh: 8; EBI2 antag: -1; SENP8 block-1: 15; SENP8 block-2: 8; SENP6 block: -10

How did Cc1cc(C)n2[nH]c(=O)cc2n1 do in these assays?
EBI2 antag: -11; SENP8 block-1: -8

How did C/C(=N\NC(=O)c1cc(C2CC2)nc2ccccc12)c1ccc(O)cc1O do in these assays?
AHR act: 10; SENP7 inh: 6; EBI2 antag: 0; SENP8 block-1: -3; SENP8 block-2: -3; SENP6 block: -23

How did Cc1sc(NC(=S)Nc2ccc(F)cc2)c(C(N)=O)c1C do in these assays?
AHR act: 81*; EBI2 antag: 9; SENP8 block-1: -7

Results for COc1cccc(C(c2c(C)[nH]n(-c3ccccc3)c2=O)c2c(C)[nH]n(-c3ccccc3)c2=O)c1OC ?
AHR act: 17; SENP7 inh: 39; EBI2 antag: -1; SENP8 block-1: 73*; SENP8 block-2: 6; SENP6 block: 15

How did COc1ccccc1NC(=O)Cn1ncc2c1-c1ccccc1OC2 do in these assays?
AHR act: 59*; SENP7 inh: 6; EBI2 antag: -2; SENP8 block-1: 6; SENP8 block-2: 0; SENP6 block: -10

How did CC(=O)Nc1c(C(=O)C2CC2)oc2ccccc12 do in these assays?
AHR act: 4; SENP7 inh: 6; EBI2 antag: -17; SENP8 block-1: -19; SENP8 block-2: 4; SENP6 block: -10

Results for CSCc1nc2scc(-c3ccccc3)c2c(=O)[nH]1 ?
EBI2 antag: 5; SENP8 block-1: -6

What do the screens show for `O=c1nc2sc3ccccc3n2c(=O)n1-c1ccc(Cl)cc1`?
AHR act: 52*; SENP7 inh: -6; EBI2 antag: 1; SENP8 block-1: 5; SENP8 block-2: 9; SENP6 block: 1

Results for CCCN(CCC)CCCNC(=O)c1cc2c(=O)[nH]c3ccccc3c2s1 ?
AHR act: 8; SENP7 inh: 3; EBI2 antag: -20; SENP8 block-1: -283; SENP8 block-2: -9; SENP6 block: -35

Results for O=C(Nc1ccc2c(c1)OCO2)c1c[nH]c(=O)n(-c2ccc(F)cc2)c1=O ?
AHR act: 55*; SENP7 inh: 4; EBI2 antag: -2; SENP8 block-1: -3; SENP8 block-2: 3; SENP6 block: 5

How did COc1ccc(C2=NOC3(CC(=O)N(c4ccc(F)cc4)C3=O)C2)cc1 (stereo unspecified) do in these assays?
AHR act: -1; SENP7 inh: 5; EBI2 antag: -9; SENP8 block-1: 28; SENP8 block-2: -1; SENP6 block: -25

Results for CN(C)Cc1c(O)ccc2c(=O)c(-c3ccc(Cl)cc3)coc12 ?
AHR act: 66*; SENP7 inh: 0; EBI2 antag: 0; SENP8 block-1: -445; SENP8 block-2: -3; SENP6 block: 3

What do the screens show for `CN1C(=O)/C(=C/c2cn(CC(=O)NCc3ccco3)c3ccccc23)NC1=S`?
AHR act: 58*; SENP7 inh: 5; SENP8 block-2: 1; SENP6 block: 10

Screening results deposited in PubChem by several laboratories.
